Test results: PubChem BioAssay (EPA / NIEHS)
The source made the active and inactive calls. Rule for the calls: active = hit-call score of the fitted dose curve at least 0.9, where 1 is the maximum; inactive = score below 0.9.

What was measured:
Conditions in all cases: mRNA level, 48 h; actives raise or lower the signal
[1] = read-out: Potassium channel subfamily K member 1 (KCNK1), KCNK1 (gene 3775); test: LTEA_HepaRG_KCNK1: Life Technologies and Expression Analysis (LTEA) Assay for Potassium channel subfamily K member 1 (KCNK1) using HepaRG (AID 2283511)
Outline: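 KCNK1 transcript measured by TaqMan qRT-PCR against three housekeeping genes, after HepaRG cells were treated 48 h with eight half-log concentrations (top 100 uM, 0.5% DMSO). Curves fitted bidirectionally relative to vehicle.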

[2] = read-out: Keratin 19 (KRT19), KRT19 (gene 3880); test: LTEA_HepaRG_KRT19: Life Technologies and Expression Analysis (LTEA) Assay for Keratin 19 (KRT19) using HepaRG (AID 2283512)
Outline: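 KRT19 transcript levels, measured by Fluidigm qRT-PCR against three housekeeping genes, are fitted for gain or loss of signal relative to DMSO. Human HepaRG cells receive test chemicals (top 100 uM, half-log steps, 0.5% DMSO) for 48 hours.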

[3] = read-out: JUN Transcription Factor, JUN (gene 3725); test: LTEA_HepaRG_JUN: Life Technologies and Expression Analysis (LTEA) Assay for JUN Transcription Factor using HepaRG (AID 2283513)
Outline: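 Read-out is JUN transcript level by TaqMan qRT-PCR, normalized to ACTB, GAPDH and POLR2A, after 48 h chemical treatment of HepaRG cells. Concentration-response spanned eight half-log points up to 100 uM in 0.5% DMSO.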

[4] = read-out: Lipase C (LIPC), LIPC (gene 3990); test: LTEA_HepaRG_LIPC: Life Technologies and Expression Analysis (LTEA) Assay for Lipase C (LIPC) using HepaRG (AID 2283514)
Outline: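 LIPC expression was quantified by qRT-PCR against three housekeeping genes (ACTB, GAPDH, POLR2A). Differentiated human HepaRG cells received eight half-log doses (top 100 uM, 0.5% DMSO) in duplicate for 48 h; fitting bidirectional relative to DMSO.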

[5] = read-out: MicroRNA 122 (MIR122), gene 406906; test: LTEA_HepaRG_MIR122: Life Technologies and Expression Analysis (LTEA) Assay for MicroRNA 122 (MIR122) using HepaRG (AID 2283516); note: the transcript read is the microRNA miR-122
Outline: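 Human liver HepaRG cultures receive test chemicals for 48 h at eight half-log concentrations from 100 uM. Expression is quantified by qRT-PCR with ACTB/GAPDH/POLR2A normalization and fitted bidirectionally against 0.5% DMSO.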

[6] = read-out: matrix metalloproteinase-10 (MMP10), MMP10 (gene 4319); test: LTEA_HepaRG_MMP10: Life Technologies and Expression Analysis (LTEA) Assay for matrix metalloproteinase-10 (MMP10) using HepaRG (AID 2283517)
Outline: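 Expression measured by TaqMan qRT-PCR with ACTB/GAPDH/POLR2A normalisation after 48 h chemical exposure of HepaRG cells. Eight half-log concentrations, top 100 uM, 0.5% DMSO vehicle, duplicates; gain or loss fitted against vehicle.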

MYC, MYC (gene 4609) = test: LTEA_HepaRG_MYC: Life Technologies and Expression Analysis (LTEA) Assay for MYC using HepaRG (AID 2283518)
Outline: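 HepaRG, ~100,000 cells/well, collagen I; 48 h plating; serum-free induction medium; 48 h dosing, duplicate, 100 uM top, half-log, 0.5% DMSO; total RNA → qRT-PCR MYC; gain/loss fit vs DMSO.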

[7] = read-out: matrix metalloproteinase-3 (MMP3), MMP3 (gene 4314); test: LTEA_HepaRG_MMP3: Life Technologies and Expression Analysis (LTEA) Assay for matrix metalloproteinase-3 (MMP3) using HepaRG (AID 2283519)
Outline: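 Fluidigm-based TaqMan qRT-PCR, normalized to ACTB, GAPDH and POLR2A and fitted bidirectionally versus 0.5% DMSO, measured transcript levels. Treatment: duplicate 48 h exposures of HepaRG cells, ~100,000/well, to eight half-log concentrations topping at 100 uM.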

[8] = read-out: Paternally Expressed 10 (PEG10), PEG10 (gene 23089); test: LTEA_HepaRG_PEG10: Life Technologies and Expression Analysis (LTEA) Assay for Paternally Expressed 10 (PEG10) using HepaRG (AID 2283520);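 for AC50: PEG10 transcript by qRT-PCR normalised to ACTB GAPDH and POLR2A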
Outline: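 Human HepaRG cultures are dosed for 48 h across an eight-point half-log series starting at 100 uM, with 0.5% DMSO as vehicle and baseline. Gain or loss of PEG10 transcript is measured by qRT-PCR and fitted in both directions.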

[9] = read-out: Nuclear factor NF-kappa-B p105 subunit (Homo sapiens) (UniProt P19838); test: LTEA_HepaRG_NFKB1: Life Technologies and Expression Analysis (LTEA) Assay for Nuclear Factor Kappa B Subunit 1 (NFKB1) using HepaRG (AID 2283521);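 note: differentiated human HepaRG liver cells in serum-free induction medium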
Outline: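 HepaRG, 48 h exposure; 8-pt half-log series from 100 uM in 0.5% DMSO; duplicates. Readout: NFKB1 mRNA by qRT-PCR (Fluidigm arrays), housekeeping-normalized. Gain/loss fit vs DMSO baseline.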

[10] = read-out: Protein phosphatase 2A (PPP2R4), PTPA (gene 5524); test: LTEA_HepaRG_PPP2R4: Life Technologies and Expression Analysis (LTEA) Assay for Protein phosphatase 2A (PPP2R4) using HepaRG (AID 2283522)
Outline: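 Cells were plated, cultured 48 h, switched to serum-free induction medium, then dosed for 48 h (8 points, max 100 uM, 0.5% DMSO). RNA was isolated and PPP2R4 expression measured by TaqMan qRT-PCR.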

[11] = read-out: Phosphatase and tensin (PTEN), PTEN (gene 5728); test: LTEA_HepaRG_PTEN: Life Technologies and Expression Analysis (LTEA) Assay for Phosphatase and tensin (PTEN) using HepaRG (AID 2283523)
Outline: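 Read-out: TaqMan qRT-PCR of PTEN transcript, normalized to three housekeeping genes, fitted in both directions against 0.5% DMSO. Differentiated human HepaRG cultures received chemicals for 48 h, eight-point half-log series topping at 100 uM.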

[12] = read-out: solute carrier (SLC22A1), SLC22A1 (gene 6580); test: LTEA_HepaRG_SLC22A1: Life Technologies and Expression Analysis (LTEA) Assay for solute carrier (SLC22A1) using HepaRG (AID 2283524);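 for AC50: differentiated human HepaRG liver cells in serum-free induction medium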
Outline: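 Transcript level of SLC22A1 quantified by qRT-PCR (normalized to three housekeeping genes) after 48 h chemical exposure of HepaRG cells, eight concentrations up to 100 µM, half-log steps, 0.5% DMSO vehicle. Gain or loss relative to DMSO fitted bidirectionally.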

[13] = read-out: Pyruvate Dehydrogenase Kinase 4 (PDK4), PDK4 (gene 5166); test: LTEA_HepaRG_PDK4: Life Technologies and Expression Analysis (LTEA) Assay for Pyruvate Dehydrogenase Kinase 4 (PDK4) using HepaRG (AID 2283525)
Outline: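 Readout is qRT-PCR of PDK4 transcript, normalized to three housekeeping genes, with bidirectional fitting against 0.5% DMSO vehicle. Differentiated HepaRG cells were treated 48 h in serum-free induction medium, duplicate wells, eight-point half-log series topping at 100 uM.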

[14] = read-out: Nuclear factor erythroid 2-related factor 2 (Homo sapiens) (UniProt Q16236); test: LTEA_HepaRG_NFE2L2: Life Technologies and Expression Analysis (LTEA) Assay for Nuclear factor erythroid 2-related factor 2 (NFE2L2) Transcription Factor using HepaRG (AID 2283527)
Outline: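 NFE2L2 transcript level was read by qRT-PCR (housekeeping ACTB/GAPDH/POLR2A normalisation) after 48 h chemical treatment of HepaRG in serum-free induction medium. Duplicate 8-point half-log curves, top 100 uM, 0.5% DMSO vehicle; up- or down-regulation fitted against vehicle.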

[15] = read-out: succinate dehydrogenase complex iron sulfur subunit B (SDHB), SDHB (gene 6390); test: LTEA_HepaRG_SDHB: Life Technologies and Expression Analysis (LTEA) Assay for succinate dehydrogenase complex iron sulfur subunit B (SDHB) using HepaRG (AID 2283528)
Outline: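 Readout is SDHB transcript level by qRT-PCR, normalised to three housekeeping genes and fitted bidirectionally against 0.5% DMSO vehicle. Human HepaRG cells were treated for 48 h at up to 100 uM.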

[16] = read-out: Signal transducer and activator of transcription 3 (Homo sapiens) (UniProt P40763); test: LTEA_HepaRG_STAT3: Life Technologies and Expression Analysis (LTEA) Assay for Signal transducer and activator of transcription (STAT3) using HepaRG (AID 2283529)
Outline: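 STAT3 transcript quantified by qRT-PCR against three housekeeping genes (ACTB, GAPDH, POLR2A), fitted both directions relative to DMSO. HepaRG cultures exposed 48 h to eight half-log concentrations, top 100 uM, 0.5% DMSO, serum-free induction medium.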

[17] = read-out: solute carrier (SLCO1B1), SLCO1B1 (gene 10599); test: LTEA_HepaRG_SLCO1B1: Life Technologies and Expression Analysis (LTEA) Assay for solute carrier (SLCO1B1) using HepaRG (AID 2283530)
Outline: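 HepaRG, serum-free induction medium, 48 h dosing, 8-pt half-log from 100 uM, 0.5% DMSO vehicle, duplicates. Readout: SLCO1B1 mRNA, qRT-PCR, ACTB/GAPDH/POLR2A normalization; up or down fit vs DMSO.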

[18] = read-out: Lipoprotein lipase (LPL), LPL (gene 4023); test: LTEA_HepaRG_LPL: Life Technologies and Expression Analysis (LTEA) Assay for Lipoprotein lipase (LPL) using HepaRG (AID 2283515)
Outline: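 LPL transcript levels quantified by TaqMan qRT-PCR against three housekeeping genes after 48 h chemical treatment of HepaRG cells. Eight-point half-log series from 100 uM in 0.5% DMSO, tested in duplicate; bidirectional fitting versus vehicle.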

[19] = read-out: NAD(P)H dehydrogenase [quinone] 1 (NQO1), NQO1 (gene 1728); test: LTEA_HepaRG_NQO1: Life Technologies and Expression Analysis (LTEA) Assay for NAD(P)H dehydrogenase [quinone] 1 (NQO1) using HepaRG (AID 2283526)
Outline: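 Transcript induction or suppression is quantified by qRT-PCR in human HepaRG liver cells dosed for 48 hours. Eight half-log concentrations topping at 100 uM are used, with 0.5% DMSO as vehicle and baseline.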

Measured: AC50

Nuclear factor NF-kappa-B p105 subunit (Homo sapiens), sequence (P19838 whole entry, looked up): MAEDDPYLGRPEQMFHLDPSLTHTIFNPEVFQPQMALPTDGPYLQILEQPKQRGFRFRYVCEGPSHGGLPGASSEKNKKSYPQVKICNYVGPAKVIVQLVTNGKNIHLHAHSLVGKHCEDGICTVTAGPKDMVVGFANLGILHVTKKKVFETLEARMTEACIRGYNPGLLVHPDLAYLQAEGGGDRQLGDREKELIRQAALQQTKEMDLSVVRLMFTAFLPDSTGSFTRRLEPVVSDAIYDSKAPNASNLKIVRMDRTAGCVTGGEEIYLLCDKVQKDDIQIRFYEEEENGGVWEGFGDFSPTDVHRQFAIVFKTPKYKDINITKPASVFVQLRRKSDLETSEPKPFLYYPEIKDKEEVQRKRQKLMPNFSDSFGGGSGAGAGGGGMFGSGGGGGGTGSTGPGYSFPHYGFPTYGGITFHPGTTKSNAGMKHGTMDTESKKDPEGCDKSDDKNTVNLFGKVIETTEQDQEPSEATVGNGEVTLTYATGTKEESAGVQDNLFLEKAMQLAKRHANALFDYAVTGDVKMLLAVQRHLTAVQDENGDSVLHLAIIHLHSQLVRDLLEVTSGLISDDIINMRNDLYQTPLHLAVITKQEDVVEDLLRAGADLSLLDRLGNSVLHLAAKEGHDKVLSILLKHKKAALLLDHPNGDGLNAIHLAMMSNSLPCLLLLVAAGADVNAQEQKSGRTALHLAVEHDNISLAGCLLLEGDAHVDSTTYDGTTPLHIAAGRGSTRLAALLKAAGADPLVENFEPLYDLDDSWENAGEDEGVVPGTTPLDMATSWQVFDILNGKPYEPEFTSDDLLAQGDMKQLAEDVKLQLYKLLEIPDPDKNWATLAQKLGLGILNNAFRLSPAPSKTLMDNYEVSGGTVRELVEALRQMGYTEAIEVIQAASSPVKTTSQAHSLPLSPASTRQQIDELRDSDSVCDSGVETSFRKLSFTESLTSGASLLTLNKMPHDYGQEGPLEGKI
Signal transducer and activator of transcription 3 (Homo sapiens), sequence (P40763 whole entry, looked up): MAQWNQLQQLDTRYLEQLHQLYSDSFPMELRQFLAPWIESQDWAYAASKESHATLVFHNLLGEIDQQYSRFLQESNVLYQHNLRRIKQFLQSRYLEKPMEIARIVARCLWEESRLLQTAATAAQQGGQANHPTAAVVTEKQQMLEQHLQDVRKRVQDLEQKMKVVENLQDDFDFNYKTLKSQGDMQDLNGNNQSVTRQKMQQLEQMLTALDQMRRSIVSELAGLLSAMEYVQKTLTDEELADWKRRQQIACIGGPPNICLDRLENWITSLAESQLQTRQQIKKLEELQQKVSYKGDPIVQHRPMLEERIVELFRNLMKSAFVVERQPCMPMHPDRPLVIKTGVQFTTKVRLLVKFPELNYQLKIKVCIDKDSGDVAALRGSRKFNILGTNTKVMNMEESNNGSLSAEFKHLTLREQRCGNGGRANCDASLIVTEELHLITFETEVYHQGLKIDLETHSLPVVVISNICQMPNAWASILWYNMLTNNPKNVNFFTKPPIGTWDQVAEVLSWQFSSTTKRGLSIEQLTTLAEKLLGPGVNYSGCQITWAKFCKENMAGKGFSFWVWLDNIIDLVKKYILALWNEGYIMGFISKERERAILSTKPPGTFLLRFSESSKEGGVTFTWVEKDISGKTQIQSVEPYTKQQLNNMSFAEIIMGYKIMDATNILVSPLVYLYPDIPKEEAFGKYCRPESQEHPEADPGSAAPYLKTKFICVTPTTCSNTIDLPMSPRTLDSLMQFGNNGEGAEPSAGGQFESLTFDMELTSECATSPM
Nuclear factor erythroid 2-related factor 2 (Homo sapiens), sequence (Q16236 whole entry, looked up): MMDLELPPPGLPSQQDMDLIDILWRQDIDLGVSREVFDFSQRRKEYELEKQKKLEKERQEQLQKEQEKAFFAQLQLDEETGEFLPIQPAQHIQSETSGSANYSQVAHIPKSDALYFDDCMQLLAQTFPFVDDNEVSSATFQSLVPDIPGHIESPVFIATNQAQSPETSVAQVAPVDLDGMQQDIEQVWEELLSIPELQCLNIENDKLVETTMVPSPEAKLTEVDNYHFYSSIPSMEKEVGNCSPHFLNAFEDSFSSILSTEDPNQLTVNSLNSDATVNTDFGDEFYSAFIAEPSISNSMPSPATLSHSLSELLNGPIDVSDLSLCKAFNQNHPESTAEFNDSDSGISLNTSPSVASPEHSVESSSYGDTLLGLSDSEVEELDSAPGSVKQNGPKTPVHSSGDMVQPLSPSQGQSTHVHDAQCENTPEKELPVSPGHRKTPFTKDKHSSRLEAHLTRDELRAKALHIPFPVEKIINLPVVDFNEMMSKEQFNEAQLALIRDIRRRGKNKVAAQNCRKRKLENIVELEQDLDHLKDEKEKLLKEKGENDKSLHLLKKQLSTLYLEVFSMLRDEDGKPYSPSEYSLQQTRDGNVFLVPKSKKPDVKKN

C[C@](N)(Cc1ccc(O)c(O)c1)C(=O)O
not listed: [18] | [19]
inactive: all other assays above

Cn1c(=O)cc(Oc2ccc(F)cc2F)c2cnc(NCC(C)(C)O)nc21
active: [2] 18.3 µM | [18] 9.98 µM | MYC, MYC (gene 4609) 22.1 µM | [7] 22.1 µM | [14] 1.3 µM
not listed: [9] | [11] | [19]
inactive: all other assays above

CCCCCCCCCCCCCCCO
not listed: [17] | [18]
inactive: all other assays above

Cc1ccc(C)c(O)c1
not listed: [9]
inactive: all other assays above

Fc1ccccc1[C@@H](F)COC1CCC(Nc2ncnc3[nH]ncc23)CC1 (some centres not stated)
active: [2] 12.6 µM | [4] 50 µM | [5] 56.5 µM | [6] 64.7 µM | MYC, MYC (gene 4609) 34 µM | [7] 50 µM | [8] 35.8 µM | [12] 55.8 µM | [13] 11.7 µM | [19] 26.5 µM | [16] 8.85 µM | [17] 71.7 µM
inactive: [1] | [3] | [9] | [10] | [11] | [15]

CC/C(=C\C(=N/O)C(N)=O)C(C)[N+](=O)[O-] (configuration not stated)
not listed: [9] | [11] | [19]
inactive: all other assays above

O=c1[nH]c2ccc(S(=O)CCN3CCC(Cc4ccc(F)cc4)CC3)cc2o1 (configuration not stated)
active: [2] 67.3 µM | [4] 82 µM | MYC, MYC (gene 4609) 17.3 µM | [8] 50 µM | [12] 67.2 µM | [13] 14.7 µM | [15] 50 µM
not listed: [18] | [19]
inactive: all other assays above

CCOc1cccc(-n2cc(C(=O)N3CCN(c4cc(C(=O)O)c5ccccc5c4)CC3)nc2-c2ccc(C)cc2)c1
active: [2] 16.2 µM | [4] 31.3 µM | [5] 30.4 µM | [8] 33.2 µM | [10] 86.4 µM | [11] 79.2 µM | [12] 29.9 µM | [13] 89.3 µM | [15] 82.3 µM | [16] 50 µM | [17] 37.4 µM
inactive: [1] | [3] | [6] | MYC, MYC (gene 4609) | [7] | [9] | [14]

COC(=O)CC(=O)OC
active: [8] 50 µM
not listed: [9] | [14] | [19]
inactive: all other assays above

On1ccccc1=S
not listed: [11] | [19]
inactive: all other assays above

CC(C)=CCC/C(C)=C\CO
not listed: [11] | [19]
inactive: all other assays above

CCOCCO
not listed: [14] | [18]
inactive: all other assays above

CC(=O)OCCC(C)C
not listed: [9]
inactive: all other assays above

CC(C)c1cccc(C(C)C)c1N1C(=O)c2ccc(O)cc2C1=O
active: [2] 88.7 µM | [4] 82.8 µM | [5] 93.6 µM | [6] 89.9 µM | MYC, MYC (gene 4609) 50 µM | [7] 93.4 µM | [8] 76.8 µM | [12] 91.4 µM | [15] 50 µM
not listed: [18]
inactive: all other assays above
